# Measurements taken from PubChem BioAssay AID1671189 (National Center for Advancing Translational Sciences (NCATS), 2021).
# Several values for one entry are separate records, joined by “and”; a condition that tells them apart may be missing. Identical values can stand only once. About 70 (6%) of roughly 1,100 compounds were called active. Not shown: some 22% with an inconclusive outcome. The entries come from a sample that favours actives as a whole. A number with no mark means an inactive call. Calls follow the shape of the dose curve; as a rule, active = well fitted curve in the direction sought with a large enough effect; inconclusive = small, poorly fitted or top-dose-only effect, or another doubt; inactive = no such curve, though single readings can be large or run the other way.
# Target: Polyunsaturated fatty acid lipoxygenase ALOX12 (Homo sapiens) (UniProt P18054)
# Sequence (P18054 whole entry, looked up): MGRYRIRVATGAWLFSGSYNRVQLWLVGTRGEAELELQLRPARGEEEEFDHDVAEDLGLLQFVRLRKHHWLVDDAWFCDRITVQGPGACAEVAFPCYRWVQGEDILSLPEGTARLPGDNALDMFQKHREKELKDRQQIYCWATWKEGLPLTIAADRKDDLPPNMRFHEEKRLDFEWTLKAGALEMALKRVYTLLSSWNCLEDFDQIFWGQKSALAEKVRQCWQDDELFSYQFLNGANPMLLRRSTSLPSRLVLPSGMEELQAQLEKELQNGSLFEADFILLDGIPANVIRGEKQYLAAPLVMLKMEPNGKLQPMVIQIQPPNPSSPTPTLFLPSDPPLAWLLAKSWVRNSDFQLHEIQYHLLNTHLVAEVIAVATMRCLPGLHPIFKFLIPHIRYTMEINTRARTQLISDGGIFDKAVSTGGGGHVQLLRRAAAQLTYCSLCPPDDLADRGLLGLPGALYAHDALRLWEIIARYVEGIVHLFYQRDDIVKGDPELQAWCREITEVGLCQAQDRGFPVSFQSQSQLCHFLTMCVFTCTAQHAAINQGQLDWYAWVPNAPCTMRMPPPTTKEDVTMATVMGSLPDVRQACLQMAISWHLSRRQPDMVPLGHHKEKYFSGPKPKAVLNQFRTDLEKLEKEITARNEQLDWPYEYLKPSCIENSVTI
# Test: Confirmatory qHTS assay for inhibitors of human arachidonate 12S-lipoxygenase (ALOX12): Round 2
# Details: purified human 12-LOX, xylenol orange absorbance; series mostly up to 125 µM; activity change, negative = inhibition: at the top concentration
# Excerpt: Assay Provider: Theodore R. Holman Ph.D. University of California, Santa Cruz, California Human lipoxygenase 12hLO is a member of the closely related lipoxygenase family of enzymes which catalyze the site-specific oxidation of arachidonic acid to various hormone precursor molecules and as such is a candidate for drug development in a variety of disease areas, such as cancer and inflammation. Inhibition of 12hLO activity was screened by utilizing arachidonic acid as a substrate. The extent of hydroperoxide product formation was measured by a secondary chromogenic reaction in which xylenol orange (XO, Sigma-Aldrich, cat. number 39,818-7) reacts with the ferric ions produced from the reaction between the hydroperoxide and ferrous ions. The Fe (III)-XO complex is characterized with red-shifted absorbance at 560 nm. A purified preparation of human 12hLO was supplied by Dr. Holman laboratory, University of California, Santa Cruz.
# PROTOCOL TABLE SEQUENCE No. (e.g., 1, 2, 3, etc.); […] (e.g., Cells, Incubation, Reagent, etc.); VALUE; DESCRIPTION 1; Enzyme; 3 uL; 150 nM 12hLO enzyme solution dispensed in 1536-well Greiner black, clear bottom plates. 2; Compound; 23 nL; compounds and controls were added. 3; Incubate; 15 min; room temperature. 4; Substrate; 1 uL; 40 uM arachidonic acid (final concentration). 5; Incubate; 30 min; room temperature. 6; Reagent; 4 uL; Fe-XO solution was added to each well. 7; Incubation; 30 min; room temperature 8; Detector; absorbance; Read 1 at 405 nm absorbance using ViewLux (PerkinElmer) CCD imager. 9; Detector; absorbance; Read 2 at 573 nm absorbance using ViewLux (PerkinElmer) CCD imager. NOTES (numbers refer to sequence above) 1; 150 nM 12hLO (final concentration) in buffer solution (25 mM Hepes, 0.01% Triton X-100, pH 7.0) was dispensed in columns 1, 2, 5-48. Column 1 is neutral (100% activity). Buffer only was dispensed in columns 3 and 4 as no enzyme negative controls. The plates were covered with metal lids with gas-exchange holes. 2; Compounds were pin transferred via a Kalypsys Pin Tool (Wako USA) in column 5 - 48. Control compound was transferred in column 2, titration of nordihydroguaiaretic acid (NDGA, Sigma-Aldrich, N5023) with top concentration of 20 mM in DMSO then 1:3 dilution in duplicate. Dilution factor of 23 nL into 4 uL final assay volume. 3; Covered assay plates were incubated for 15 min at room temperature. 4; Substrate was added to start the reaction; 40 uM arachidonic acid (Sigma-Aldrich, St. Louis, MO) was dispensed throughout the plate. 6; Chromogenic detection reagent solution (divalent iron/xylenol orange, Fe-XO) was added to each well: 200 uM xylenol orange, 300 uM ferrous ammonium sulfate prepared freshly in 50 mM sulfuric acid. 8, 9; Two absorbance readouts were obtained at 405 nm and at 573 nm using a ViewLux high-throughput CCD plate imager (PerkinElmer). The 573 to 405 (Read 2 / Read 1) absorbance ratio was used to compute reaction progress.
# % is scaled to controls: 0 for no effect and ±100 for the full control effect; potency is read from the fitted curve at half-maximal effect.
SMILES,"activity change, negative = inhibition",Potency
CCC(C)Cn1c(/C=C/c2ccccc2)nc2ccccc21 (stereo unspecified),-20.9%,
O=C1NCc2ccccc2CC12CCCN2Cc1ccsc1 (stereo unspecified),-13.5%,
Nc1cc(-c2ccccc2)ccc1O,,0.273 µM (active)
CCC(=O)NC(c1cccs1)c1cc(Cl)c2cccnc2c1O (stereo unspecified),,1.93 µM (active) and 4.85 µM (active) and 2.43 µM (active)
CC(=O)N1Cc2ccccc2OC2(CCN([S+](C)(=O)[O-])CC2)C1,-1.67%,
COc1ccc(-c2cc(-c3cccc(CO)c3)cn3cncc23)cc1,,28.2 µM (active)
COCCNC(=O)c1cc(C2CC2)nc2onc(C3CCCN3)c12 (stereo unspecified),-17.5%,
CN1CC(=O)N(C2CCCNC2)Cc2c(NCC3CCCCCC3)ncnc21 (stereo unspecified),-26.4%,
CC1CCCN(c2ncnc3c2CN(C2CCCNCC2)C(=O)CN3C)C1 (stereo unspecified),-9.31%,
O=C(c1cc(C2CC2)nc2onc(C3CCCNC3)c12)N1CCCCC1 (stereo unspecified),-15.8%,
C=CCNc1oc(-c2cccc3ccccc23)nc1C#N,1.51% [at 64.5 µM],
O=C(N1CCCC1)N1CCN(c2ccc(Cl)nn2)C(=O)C1,-25.5%,
O=c1[nH]c(C2CCCN(Cc3ccc(-c4cc(F)cc(F)c4)cc3)C2)nc2ccc(F)cc12 (stereo unspecified),-20.1%,
O=C1NCc2ccccc2CC12CCN(Cc1ccc(Cl)cc1)C2 (stereo unspecified),,27.5 µM (active)
CN1CC(=O)N(C2CCNCC2)Cc2c(NC3CCCCC3)ncnc21,-13%,
CC(=O)N1CCC2(CC1)CN(C(=O)Cc1csc(N)n1)Cc1ccccc1O2,0.398%,
CC(=O)NCCC(=O)N1Cc2ccccc2CC2(CCCN2CC2CCNCC2)C1 (stereo unspecified),-18%,
CNCCN1C(=O)CC[C@H]2CN(C(=O)c3ccc(Cl)cn3)CC[C@H]21,-6.14% [at 64.5 µM],
O=C(Nc1ccccc1)O[C@@H]1CO[C@H]2[C@@H]1OC[C@@H]2n1nnnc1SCc1ccco1,-10.7% [at 64.5 µM],

SMILES,"activity change, negative = inhibition",Potency
Cc1cc(C(=O)NC2CC2)c2c(C3CCNCC3)noc2n1,-1.86%,
CC(NC(=O)C1CCN(c2cc(C(F)(F)F)ncn2)CC1)c1ccccc1 (stereo unspecified),5.14% [at 64.5 µM],
O=C1NCc2ccccc2CC12CCN(Cc1ccc(Cl)o1)C2 (stereo unspecified),-14.1%,
COc1cccc(-c2ccc(CN)cc2)c1,-0.015%,
Cc1ccc(C(=O)N2CCn3c(nnc3C3CCNCC3)C2)cc1,-13.1%,
Cc1nc(N2CCC(C(=O)NCc3ccc(C(C)C)cc3)CC2)cc(C(F)(F)F)n1,-13.4% [at 64.5 µM],
O=Cc1ccc(-c2ccc(O)cc2)cc1,-27.2% [at 233 µM],
CCCCN1C(=O)[C@@H]2C[C@@H](O)CN2C2(CN(Cc3cnc[nH]3)C2)C1=O,16.1% [at 64.5 µM],
O=C1NCc2ccccc2CC12CCN(Cc1ccccc1Cl)C2 (stereo unspecified),-22.5%,
NCC(=O)N1Cc2ccccc2CC2(CCCCN2CC2CCOCC2)C1 (stereo unspecified),2.3%,
NCc1cccc(-c2cc(C(F)(F)F)ccc2Cl)c1,-40.7%,
O=C1NCc2ccccc2CC12CCN(Cc1ccc(Oc3ccccc3)cc1)C2 (stereo unspecified),,55.5 µM (active)
CNCc1ccccc1Cl,-9.03% [at 233 µM],
O=C(c1ccccc1)N1CCn2c(nn(-c3cccc(Cl)c3)c2=O)C1,-29%,
CCOc1ccc(CN2CCC3(Cc4ccccc4CNC3=O)C2)cc1 (stereo unspecified),-18.2%,
Cn1nc(C2CCNC2)c2c(C(=O)NC3CC3)cc(C3CC3)nc21 (stereo unspecified),-13.8%,
O=[S+]([O-])(Nc1ccc(N2CCNCC2)cc1)c1ccc(NCc2ccc(Cl)cc2O)cc1,,21.7 µM (active)
CN(C)CCCC(=O)N1Cc2ccccc2CC2(CCCCN2CC2CCNCC2)C1 (stereo unspecified),-14.8%,
C[S+](=O)([O-])N1Cc2ccccc2OC2(CCN(C(=O)c3ccc(N)nc3)CC2)C1,-11.4%,

SMILES,"activity change, negative = inhibition",Potency
CNc1nnc(-c2cccc3ccccc23)s1,1.24% [at 64.5 µM],
O=C1NCc2ccccc2CC12CCN(Cc1ccc(F)c(Cl)c1)CC2,-23.5%,
O=C1NCc2ccccc2CC12CCN(Cc1cc(O)cc(O)c1)C2 (stereo unspecified),-15%,
CCc1nc2c(c(-c3ccc(OC)cc3)n1)CCN(Cc1ccc(OC)cc1)CC2,-27.7%,
CCOC(=O)Cn1c(=O)n(-c2ccccc2OC)c2nc(-c3cccc(F)c3)nc(C(N)=O)c21,,4.4 µM (active)
CNCc1ccccc1OC(F)(F)F,-3.02%,
O=C1NCc2ccccc2CC12CCN(Cc1ccc(Br)cc1)C2 (stereo unspecified),,17.5 µM (active)
CC(=O)NC(c1ccco1)c1cc(Cl)c2cccnc2c1O (stereo unspecified),,4.85 µM (active)
Cc1cc(C(=O)NCc2ccc(F)cc2)c2c(C3CCNC3)noc2n1 (stereo unspecified),-2.62%,
CC(=O)NC(c1cccs1)c1cc(Cl)c2cccnc2c1O (stereo unspecified),,3.06 µM (active)
O=C(NCC(F)(F)F)c1cc(C2CC2)nc2c1c(C1CCCN1)nn2-c1ccccc1 (stereo unspecified),-27.3%,
O=C(c1ccc(C(F)(F)F)cc1)N1CCc2nc(C3CC3)nc(-c3ccc(Cl)cc3)c2C1,-19.2%,
O=C(NCc1ccncc1)c1cc(C2CC2)nc2c1c(C1CCCN1)nn2-c1ccccc1 (stereo unspecified),-24.4%,
COc1ccc(CNc2ncnc3c2CN(C2CCCNC2)C(=O)CN3C)cc1 (stereo unspecified),-15.2%,
Cc1cc(C)cc(CN2CCC3(Cc4ccccc4CNC3=O)C2)c1 (stereo unspecified),-13.7%,
CN1CC(=O)N(C2CCCNCC2)Cc2c(NCc3cccs3)ncnc21 (stereo unspecified),-21.3%,
CN1CCC2(Cc3ccccc3CN(C(=O)Cc3cccc(Cl)c3)C2)C1 (stereo unspecified),-13.9%,
Nc1ccccc1CN1CCCC2(Cc3ccccc3CNC2=O)C1 (stereo unspecified),-0.411%,
